# Laboratory results reported in PubChem BioAssay.
# Several values for one entry are separate records, joined by “and”; a condition that tells them apart may be missing. Equal values may be shown once. Inconclusive results are not listed. Activity calls are given as the source filed them.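 Rule for the calls, unless noted: active = normalized viability below 100% at a tested concentration; inactive = the rest.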
# Experiments:
# [1] = SU-DIPG-VI glioma cell viability, MIPE4.0 library, CellTiter-Glo luminescence, qHTS (AID 1347066; cut-off not given, nearly all actives have AC50 up to about 30 µM;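 note: cells exposed to compound for 48 hours before readout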); conditions: CellTiter-Glo ATP luminescence
# [2] = modifiers of HSF1 nuclear foci, imaging, Selleck Cancer Library (AID 1347162; in the data active = plate-normalised HSF1 focus index below about 0.46); conditions: human cells, at 10 µM; SSMD: measured here: HSF1 foci SSMD mean; cell count: measured here: cell number; plate-normalised HSF1 focus index: stronger effect = lower value
# [3] = survival rescue of mitochondrial mutant cells in low glucose, primary screen, MELAS cybrids, Rieske KO mouse fibroblasts, CellTiter-Glo (AID 1508586;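 active = mean z-score across replicates of 1.96 or higher in either the MELAS or the Rieske mutant cell line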;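 note: z relative to plate mean and SD of compound and empty wells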)
# [4] = ovarian cancer cell viability with rucaparib, profiling panel, oncology-focused library, rucaparib conditional (AID 1508598); conditions: patient-derived ovarian cancer cells, CellTiter-Glo viability, 144 h, stronger effect = lower value
# [5] = molecular target: NAD(+) hydrolase SARM1 (Homo sapiens) (UniProt Q6SZW1); assay: SARM1 TIR NADase inhibitors, cell lysate, NAD-Glo luminescence (AID 1508614;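 active = compound whose remaining NAD level is above about 45 nM, limit read from the data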;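 note: higher remaining NAD means stronger inhibition of SARM1 NADase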); conditions: SAM-TIR HEK293T lysate NADase, at 1 µM, stronger effect = higher value
# Chain of NAD(+) hydrolase SARM1 (Homo sapiens) (Q6SZW1 whole entry, looked up, the tested form may be a part): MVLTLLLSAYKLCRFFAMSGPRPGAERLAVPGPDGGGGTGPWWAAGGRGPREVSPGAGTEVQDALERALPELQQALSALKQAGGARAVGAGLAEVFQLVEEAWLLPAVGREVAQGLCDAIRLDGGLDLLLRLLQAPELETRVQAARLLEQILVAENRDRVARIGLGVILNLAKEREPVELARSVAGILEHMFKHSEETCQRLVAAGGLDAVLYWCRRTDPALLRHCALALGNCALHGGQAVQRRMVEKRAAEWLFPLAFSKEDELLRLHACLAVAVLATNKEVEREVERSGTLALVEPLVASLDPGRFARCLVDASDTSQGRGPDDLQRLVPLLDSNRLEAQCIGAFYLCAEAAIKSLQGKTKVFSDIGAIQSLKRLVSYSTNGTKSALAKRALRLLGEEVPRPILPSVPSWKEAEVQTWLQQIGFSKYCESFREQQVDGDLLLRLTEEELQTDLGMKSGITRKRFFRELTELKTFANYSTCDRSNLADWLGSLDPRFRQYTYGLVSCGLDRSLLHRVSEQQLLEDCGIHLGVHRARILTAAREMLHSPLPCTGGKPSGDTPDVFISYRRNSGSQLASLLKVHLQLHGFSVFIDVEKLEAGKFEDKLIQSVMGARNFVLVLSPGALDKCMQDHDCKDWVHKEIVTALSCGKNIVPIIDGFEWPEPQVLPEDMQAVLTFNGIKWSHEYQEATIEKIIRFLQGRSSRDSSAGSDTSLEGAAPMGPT
# [6] = molecular target: Mitogen-activated protein kinase 7 (Homo sapiens) (UniProt Q13164); assay: ERK5 transactivation activators in reporter cells, primary screen, cell-based, HTS (AID 1508626;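 active = luciferase signal above three times the same-plate solvent-only control wells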;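 note: luciferase driven by Gal4-ERK5 fusion binding five Gal4 sites before minimal TATA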); conditions: HeLa Gal4-ERK5 transactivation, 18 h, at 5 µM, stronger effect = higher value
# Chain of Mitogen-activated protein kinase 7 (Homo sapiens) (Q13164 whole entry, looked up, the tested form may be a part): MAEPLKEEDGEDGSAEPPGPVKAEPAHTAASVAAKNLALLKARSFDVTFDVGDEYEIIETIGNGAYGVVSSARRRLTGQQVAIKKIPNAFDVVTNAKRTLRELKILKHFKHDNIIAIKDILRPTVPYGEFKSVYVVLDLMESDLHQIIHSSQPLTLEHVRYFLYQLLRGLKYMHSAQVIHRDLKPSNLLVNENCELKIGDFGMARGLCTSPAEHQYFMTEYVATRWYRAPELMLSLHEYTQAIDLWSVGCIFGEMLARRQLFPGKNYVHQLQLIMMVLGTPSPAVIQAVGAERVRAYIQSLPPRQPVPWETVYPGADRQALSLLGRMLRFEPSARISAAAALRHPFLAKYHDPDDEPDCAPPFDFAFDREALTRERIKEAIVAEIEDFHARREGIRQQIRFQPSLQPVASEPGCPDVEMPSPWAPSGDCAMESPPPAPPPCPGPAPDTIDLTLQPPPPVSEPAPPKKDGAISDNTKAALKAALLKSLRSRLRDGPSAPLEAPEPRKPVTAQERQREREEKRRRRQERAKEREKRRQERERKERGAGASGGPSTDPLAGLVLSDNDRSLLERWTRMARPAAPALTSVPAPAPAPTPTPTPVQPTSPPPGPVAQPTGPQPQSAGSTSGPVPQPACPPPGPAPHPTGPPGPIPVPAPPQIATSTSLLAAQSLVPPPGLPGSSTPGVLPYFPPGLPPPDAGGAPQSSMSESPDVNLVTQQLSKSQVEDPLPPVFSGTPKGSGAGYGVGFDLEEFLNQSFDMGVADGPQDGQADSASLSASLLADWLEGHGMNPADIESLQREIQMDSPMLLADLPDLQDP
# [7] = viability rescue of complex I mutant cybrids, primary screen, cell-based, galactose medium, ATP luminescence (AID 1645843;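 active = z-score of at least 1.8 in each of two replicates, scored against plate mean and spread of sample wells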;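 note: positive z means more ATP and so rescue of galactose-driven cybrid death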); conditions: complex I mutant cybrid cells, 72 h, stronger effect = higher value
# [8] = JHH-DIPG-1 glioma cell viability, MIPE5.0 library, CellTiter-Glo luminescence, qHTS (AID 1347067; cut-off not given, nearly all actives have AC50 up to about 26 µM;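 note: cells exposed to compound for 48 hours before readout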); conditions: JHH-DIPG-1 glioma viability, CellTiter-Glo ATP luminescence
# [9] = phospholipid biosynthesis inhibitors in animal cells, primary screen, cell-based, LOPAC library, screen 4 (AID 1347384; call rule not given here); conditions: phospholipid biosynthesis inhibition screen, at 10 µM
# [10] = MELAS cybrid survival, CellTiter-Glo 48 h, stronger effect = higher value
# [11] = Rieske KO mouse fibroblast survival, CellTiter-Glo 72 h
# [12] = at 0.000305 µM, OCI-C5x cells, with rucaparib 10 µM, 100% = cells with rucaparib alone
# [13] = at 0.000305 µM, OCI-C5x cells, without rucaparib
# [14] = at 0.000305 µM, OCI-P5x cells, with rucaparib 20 µM, 100% = cells with rucaparib alone
# [15] = at 0.000305 µM, OCI-P5x cells, without rucaparib
# [16] = at 0.00122 µM, OCI-C5x cells, with rucaparib 10 µM, 100% = cells with rucaparib alone
# [17] = at 0.00122 µM, OCI-C5x cells, without rucaparib
# [18] = at 0.00122 µM, OCI-P5x cells, with rucaparib 20 µM, 100% = cells with rucaparib alone
# [19] = at 0.00122 µM, OCI-P5x cells, without rucaparib
# [20] = at 0.00488 µM, OCI-C5x cells, with rucaparib 10 µM, 100% = cells with rucaparib alone
# [21] = at 0.00488 µM, OCI-C5x cells, without rucaparib
# [22] = at 0.00488 µM, OCI-P5x cells, with rucaparib 20 µM, 100% = cells with rucaparib alone
# [23] = at 0.00488 µM, OCI-P5x cells, without rucaparib
# [24] = at 0.0195 µM, OCI-C5x cells, with rucaparib 10 µM, 100% = cells with rucaparib alone
# [25] = at 0.0195 µM, OCI-C5x cells, without rucaparib
# [26] = at 0.0195 µM, OCI-P5x cells, with rucaparib 20 µM, 100% = cells with rucaparib alone
# [27] = at 0.0195 µM, OCI-P5x cells, without rucaparib
# [28] = at 0.0781 µM, OCI-C5x cells, with rucaparib 10 µM, 100% = cells with rucaparib alone
# [29] = at 0.0781 µM, OCI-C5x cells, without rucaparib
# [30] = at 0.0781 µM, OCI-P5x cells, with rucaparib 20 µM, 100% = cells with rucaparib alone
# [31] = at 0.0781 µM, OCI-P5x cells, without rucaparib
# [32] = at 0.313 µM, OCI-C5x cells, with rucaparib 10 µM, 100% = cells with rucaparib alone
# [33] = at 0.313 µM, OCI-C5x cells, without rucaparib
# [34] = at 0.313 µM, OCI-P5x cells, with rucaparib 20 µM, 100% = cells with rucaparib alone
# [35] = at 0.313 µM, OCI-P5x cells, without rucaparib
# [36] = at 1.25 µM, OCI-C5x cells, with rucaparib 10 µM, 100% = cells with rucaparib alone
# [37] = at 1.25 µM, OCI-C5x cells, without rucaparib
# [38] = at 1.25 µM, OCI-P5x cells, with rucaparib 20 µM, 100% = cells with rucaparib alone
# [39] = at 1.25 µM, OCI-P5x cells, without rucaparib
# [40] = at 5 µM, OCI-C5x cells, with rucaparib 10 µM, 100% = cells with rucaparib alone
# [41] = at 5 µM, OCI-C5x cells, without rucaparib
# [42] = at 5 µM, OCI-P5x cells, with rucaparib 20 µM, 100% = cells with rucaparib alone
# [43] = at 5 µM, OCI-P5x cells, without rucaparib
compound,measurement,setting,value
CC(c1cc2ccccc2s1)N(O)C(N)=O (stereo not drawn),outcome,[1],inactive
same,SSMD,[2],2.48
same,cell count,[2],7010
same,plate-normalised HSF1 focus index,[2],1.14 (inactive)
same,z-score,[3]; [10],-0.393 (inactive) and -0.528 (inactive) and -0.827 (inactive)
same,z-score,[3]; [11],0.713 and 0.986 and 1.26
same,viability,[4]; [12],111% (inactive)
same,viability,[4]; [13],124% (inactive)
same,viability,[4]; [14],77.5% (active)
same,viability,[4]; [15],83.5% (active)
same,viability,[4]; [16],98.9% (active)
same,viability,[4]; [17],121% (inactive)
same,viability,[4]; [18],61% (active)
same,viability,[4]; [19],79.9% (active)
same,viability,[4]; [20],128% (inactive)
same,viability,[4]; [21],122% (inactive)
same,viability,[4]; [22],48.8% (active)
same,viability,[4]; [23],63.4% (active)
same,viability,[4]; [24],119% (inactive)
same,viability,[4]; [25],125% (inactive)
same,viability,[4]; [26],47.6% (active)
same,viability,[4]; [27],63.9% (active)
same,viability,[4]; [28],103% (inactive)
same,viability,[4]; [29],125% (inactive)
same,viability,[4]; [30],97.3% (active)
same,viability,[4]; [31],118% (inactive)
same,viability,[4]; [32],113% (inactive)
same,viability,[4]; [33],121% (inactive)
same,viability,[4]; [34],115% (inactive)
same,viability,[4]; [35],123% (inactive)
same,viability,[4]; [36],109% (inactive)
same,viability,[4]; [37],124% (inactive)
same,viability,[4]; [38],106% (inactive)
same,viability,[4]; [39],124% (inactive)
same,viability,[4]; [40],113% (inactive)
same,viability,[4]; [41],129% (inactive)
same,viability,[4]; [42],105% (inactive)
same,viability,[4]; [43],116% (inactive)
same,remaining NAD,[5],10 nM (inactive)
same,luciferase signal,[6],36 AU (inactive)
same,z-score,[7],0.465 (inactive) and 0.63 (inactive)
CC[C@@]1(O)C(=O)OCc2c1cc1n(c2=O)Cc2cc3c(CN(C)C)c(O)ccc3nc2-1,outcome,[1],inactive
same,AC50,[8],4.17 µM (active)
same,SSMD,[2],-8.15
same,cell count,[2],6870
same,plate-normalised HSF1 focus index,[2],0.582 (inactive)
same,outcome,[9],inactive
same,z-score,[3]; [10],-0.568 (inactive) and -2.28 (inactive) and -2.25 (inactive)
same,z-score,[3]; [11],0.849 and -0.703 and -1.06
same,viability,[4]; [12],104% (inactive)
same,viability,[4]; [13],104% (inactive)
same,viability,[4]; [14],94.2% (active)
same,viability,[4]; [15],107% (inactive)
same,viability,[4]; [16],89.3% (active)
same,viability,[4]; [17],92.9% (active)
same,viability,[4]; [18],83.1% (active)
same,viability,[4]; [19],79.7% (active)
same,viability,[4]; [20],83.9% (active)
same,viability,[4]; [21],62.6% (active)
same,viability,[4]; [22],64.6% (active)
same,viability,[4]; [23],49.2% (active)
same,viability,[4]; [24],61.6% (active)
same,viability,[4]; [25],46.1% (active)
same,viability,[4]; [26],51.1% (active)
same,viability,[4]; [27],31.5% (active)
same,viability,[4]; [28],43.7% (active)
same,viability,[4]; [29],22.5% (active)
same,viability,[4]; [30],31.5% (active)
same,viability,[4]; [31],11.7% (active)
same,viability,[4]; [32],31% (active)
same,viability,[4]; [33],10.3% (active)
same,viability,[4]; [34],10.6% (active)
same,viability,[4]; [35],4.1% (active)
same,viability,[4]; [36],11.2% (active)
same,viability,[4]; [37],7.82% (active)
same,viability,[4]; [38],3.74% (active)
same,viability,[4]; [39],1.56% (active)
same,viability,[4]; [40],4.91% (active)
same,viability,[4]; [41],4% (active)
same,viability,[4]; [42],5.99% (active)
same,viability,[4]; [43],4.13% (active)
same,remaining NAD,[5],10 nM (inactive)
same,z-score,[7],-1.13 (inactive) and -1.87 (inactive) and -2.38 (inactive)
